Each structure is given as a SMILES string. Screen size: about 200,000 compounds; about 110 (0.055%) were called active. The sample holds actives, similar compounds and a random draw of the others, so the mix is not that of the screen. Rule as the data show it: active = inhibition above about 50%; inactive = the rest.

For this assay, the target named is Serine/threonine-protein kinase D1 (Homo sapiens) (UniProt Q15139). As to the kind of experiment: protein kinase D1 activity blockers – biochemical, fluorescence polarization (AID 797). The conditions noted are these: PKD1 kinase fluorescence polarization assay; hits give high values; concentration not given here.
Chain of Serine/threonine-protein kinase D1 (Homo sapiens) (Q15139 whole entry, looked up): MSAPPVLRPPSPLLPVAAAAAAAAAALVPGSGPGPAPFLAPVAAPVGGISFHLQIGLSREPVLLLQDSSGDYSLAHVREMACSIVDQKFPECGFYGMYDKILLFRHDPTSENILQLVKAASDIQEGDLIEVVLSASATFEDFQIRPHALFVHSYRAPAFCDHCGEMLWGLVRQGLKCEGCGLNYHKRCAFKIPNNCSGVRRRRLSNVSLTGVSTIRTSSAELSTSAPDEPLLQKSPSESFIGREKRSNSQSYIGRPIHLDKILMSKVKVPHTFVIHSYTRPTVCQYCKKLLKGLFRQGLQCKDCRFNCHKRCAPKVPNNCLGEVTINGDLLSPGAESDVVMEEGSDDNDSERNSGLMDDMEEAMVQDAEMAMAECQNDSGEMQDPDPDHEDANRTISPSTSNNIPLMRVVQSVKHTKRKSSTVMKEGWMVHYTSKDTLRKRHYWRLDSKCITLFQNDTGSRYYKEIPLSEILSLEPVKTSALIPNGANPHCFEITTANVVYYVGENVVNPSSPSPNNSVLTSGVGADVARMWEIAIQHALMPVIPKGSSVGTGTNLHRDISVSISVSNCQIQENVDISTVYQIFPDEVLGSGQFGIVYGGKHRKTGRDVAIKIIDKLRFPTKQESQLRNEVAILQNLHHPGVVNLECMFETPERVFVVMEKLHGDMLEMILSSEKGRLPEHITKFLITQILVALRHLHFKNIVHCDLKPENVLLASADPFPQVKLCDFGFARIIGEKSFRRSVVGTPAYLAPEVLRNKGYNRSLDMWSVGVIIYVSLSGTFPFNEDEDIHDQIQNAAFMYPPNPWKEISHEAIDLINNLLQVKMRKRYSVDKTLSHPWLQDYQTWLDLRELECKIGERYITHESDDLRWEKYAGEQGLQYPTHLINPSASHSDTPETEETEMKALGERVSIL
Usually inhibition stands for the drop in the measured response relative to a control, in per cent. Consider `N#Cc1cccc(Nc2c3c(nc4ccccc24)CCCC3)c1`, for which the inhibition was 1.12% (inactive).
As for `Cc1ccc2c(c1)N(CC(=O)N(Cc1ccccn1)Cc1ccco1)C(=O)C(C(C)C)O2` (stereo not given), the inhibition was -5.96% (inactive).
Under `CCN(CC)CCNC(=O)CCCCCn1c(=O)[nH]c2cc(C(=O)OC)ccc2c1=O` stands -5.2% (inactive).
Under `COc1ccc(CCNC(=O)COC(=O)C2CCCCC2)cc1` stands 1.52% (inactive); under `COc1cccc(CNC(=O)CCN2C(=S)NC(C)(C)CC2C)c1` (stereo not given), 16.6% (inactive); under `O=C(Cc1ccc([N+](=O)[O-])cc1)N/N=C/c1ccco1`, -4.83% (inactive).
Under `O=C1/C(=C/c2cccs2)CCC1C1CCCC1` (stereo not given) stands -1.44% (inactive).
Consider `c1ccc(-c2csc(N3CCc4ccccc4C3)n2)cc1`, for which the inhibition was -5.96% (inactive).
Under `Cc1ccc(NC(=O)Cn2c(=O)n(CCC(=O)NC3CCN(Cc4ccccc4)CC3)c(=O)c3ccccc32)cc1` stands 0.69% (inactive); under `CCNC(=O)CC1C(=O)N(c2ccc(F)cc2)C(=O)N1Cc1cccs1` (stereo not given), 4.62% (inactive).
Under `O=C(NC1CCCCC1)C1CC(=O)N(CCc2ccccc2)C1` (stereo not given) stands -8.12% (inactive); under `O=C1CCCC2=C1C(c1cccs1)CC(=O)N2c1ccc(F)cc1` (stereo not given), -3.47% (inactive); under `O=C(CN1C(=O)NC2(CCCCCC2)C1=O)NC1CC1`, -5.29% (inactive).
The value for `COC(=O)[C@@H]1CC[C@H](C)[C@@H](c2ccc(C)cc2)N1C(=O)c1ccc(/C=N/O[C@H](C)c2cn([C@@H]3COC[C@H]3O)nn2)cc1` was -8.4% (inactive); that for `NC(=O)c1ncc(C(F)(F)F)cc1Oc1ccc(F)cc1` was -8.91% (inactive); that for `Cc1ccc2nsnc2c1NC(=O)c1ccccc1[N+](=O)[O-]` was -3.06% (inactive).
For the molecule `CN(Cc1ccc2nsnc2c1)Cc1nc(Cc2cccc(F)c2)no1`, the inhibition is 5.24% (inactive).
The value for `Cc1cc(N2CCN(C)CC2)nc2ccc(NC(=S)N3CCOCC3)cc12` was -7.15% (inactive); that for `O=C(Cc1c[nH]c2ccccc12)N/N=C/c1cccc(F)c1` was 12.4% (inactive).
The value for `O=C(CC1NCCc2ccccc21)Nc1cccc(Cl)c1` (stereo not given) was -4.65% (inactive); that for `O=C(Cc1cccs1)Nc1cccc(-c2nc3ccccc3[nH]2)c1` was -1.91% (inactive); that for `CC(NC(=O)C(=O)N/N=C/c1ccc(Cl)cc1)c1ccccc1` (stereo not given) was -2.86% (inactive).
Under `O=C(OC1CCOC1=O)c1cccc(S(=O)(=O)Nc2ccc(F)cc2)c1` (stereo not given) stands 1.98% (inactive); under `CCN(CC(=O)Nc1ccccc1OC)C(=O)Cn1cnc2ccccc2c1=O`, 7.55% (inactive); under `CCC(=O)NC(=S)Nc1ccc(NC(=O)c2ccco2)c(Cl)c1`, -0.32% (inactive).
On to `CC(=O)Nc1ccc(NC(=S)NC(=O)/C=C/c2ccccc2)cc1`, for which the inhibition is -7.92% (inactive).
Under `O=C1CN(C(=O)COC(=O)c2cnc(Cl)c(Cl)c2)c2ccccc2N1` stands 1.7% (inactive); under `O=C(Nc1nnc(C2COc3ccccc3O2)o1)c1ccc(F)cc1` (stereo not given), -1.94% (inactive); under `CCCCCC1CCC(c2nnc(SCC(C)=O)o2)CC1` (stereo not given), -8% (inactive).
Under `CCOc1ccc(-n2c(SCC(=O)NC3CCS(=O)(=O)C3)nnc2-c2cccnc2)cc1` (stereo not given) stands 0.66% (inactive).
Turning to `COc1ccc(NC(=S)NCc2cccs2)c(OC)c1`, the inhibition was 7.19% (inactive).
For `O=C(CSc1ccc(-c2ccc(F)cc2)nn1)Nc1ccc2c(c1)OCCO2`, the inhibition was -0.29% (inactive).
The value for `CC(Oc1ccc(Cl)cc1)c1ccnn1S(C)(=O)=O` (stereo not given) was -7.83% (inactive); that for `CCc1c(C)nc2c(OC)cccc2c1Cl` was -2.35% (inactive); that for `O=C(CCCc1ccccc1)NCc1ccccc1` was -6.66% (inactive).
The value for `COC(=O)c1ccccc1SC1CC(=O)N(c2cccc(C)c2)C1=O` (stereo not given) was -3.82% (inactive); that for `CCOC(=O)c1c(NC(=O)C2CCN(S(=O)(=O)c3ccc(Cl)cc3)CC2)sc2c1CCCC2` was 8.85% (inactive).
Under `C=CCC(C(=O)c1ccccc1)[N+](C)(C)CC=C` (stereo not given) stands -3.34% (inactive); under `Cc1onc(C(=O)NN)c1C(=O)N1CCN(C(c2ccccc2)c2ccccc2)CC1`, 6.23% (inactive).
On to `Cc1scc(C(=O)NNC(=S)NCc2ccccc2)c1C`, for which the inhibition is -7.68% (inactive).
For the molecule `O=C(NCCCN1CCOCC1)c1ccc(N2CCCC2)c([N+](=O)[O-])c1`, the inhibition was -1.03% (inactive).
As to `Cn1nccc1CNC(=O)c1ccnn1C`, the inhibition is -0.52% (inactive).
Under `O=C(NC1(C(F)(F)F)NC(=O)N(C2CCCCC2)C1=O)c1ccco1` (stereo not given) stands -4.49% (inactive); under `COc1cc(OC)c(C2=NOC(C(=O)Nc3c(C)n(C)n(-c4ccccc4)c3=O)C2)cc1Cl` (stereo not given), 5.19% (inactive).
The value for `Oc1ccc2ccc3cccc[n+]3c2c1` was -0.84% (inactive); that for `COc1ccc(S(=O)(=O)N2CCN(C(=O)NC3CCCCC3)CC2)cc1` was -1.15% (inactive); that for `COc1ccccc1C(=O)NN1C(=O)C2C3C=CC(O3)C2C1=O` (stereo not given) was 52.7% (active).
Under `COC(=O)c1ccc(OCC(O)CN(CCO)CC(O)Cn2ccc3ccccc32)cc1` (stereo not given) stands 3.96% (inactive).
As for `CCS(=O)(=O)c1ccc2c(c1)N(S(=O)(=O)c1ccccc1)CC(C(=O)O)O2` (stereo not given), the inhibition was 2.03% (inactive).
The value for `Cc1cccc(NC(=O)c2nnn(-c3cccc(C(F)(F)F)c3)c2N)c1` was -0.25% (inactive); that for `COC(=O)C1(O)CC(C(C)C)=NN1C(=O)c1ccc(Cl)cc1` (stereo not given) was -10.1% (inactive).
Under `O=C(/C=C/c1ccc2c(c1)OCO2)NCc1cn2cc(Cl)ccc2n1` stands -5.4% (inactive); under `Cc1nc(-c2ccc(Cl)cc2)sc1C(=O)CBr`, 2.56% (inactive).
The value for `CCOc1ccc(-c2c(C)n([O-])c3c([n+]2=O)CCCC3)cc1` was -3.86% (inactive).
Turning to `CC(=O)c1ccc(Oc2cc(C)nc(-n3nc(C)cc3C)n2)cc1`, the inhibition was -3.62% (inactive).
For the molecule `Cc1ccccc1NS(=O)(=O)CCCCC(Cl)(Cl)Cl`, the inhibition was -2.05% (inactive).
Turning to `Cc1ccc(-c2c(C)n([O-])c3c([n+]2=O)CCC3)cc1`, the inhibition is -5.77% (inactive).
The value for `O=[N+]([O-])c1cc(S(=O)(=O)N2CCCC2)ccc1NN=C1CCCC1` was 2.42% (inactive).
Turning to `O=C(CN1CCOCC1)Nc1c(Cl)cc(Cl)cc1Cl`, the inhibition was -2.42% (inactive).
The value for `COc1cccc(C2SCC(=O)N2c2cccc(C)c2)c1OC` (stereo not given) was -7.34% (inactive).
Under `O=C(CSc1ncnc2c1nnn2Cc1ccc(F)cc1)NC1CCCC1` stands -10.6% (inactive).
On to `COc1ccccc1/C=N\Nc1cc(C)nc(-n2nc(C)cc2C)n1`, for which the inhibition was 2.16% (inactive).
The value for `CC(C)c1ccc(-c2noc(C3CCCN(S(C)(=O)=O)C3)n2)cc1` (stereo not given) was 0.73% (inactive).
`S=c1[nH]cc(-c2ccc(Cl)cc2)n1-c1ccccc1`: the inhibition is -3.56% (inactive).
Turning to `CCCn1c(NC(=O)C23CC4CC(CC(O)(C4)C2)C3)nc2ccccc21`, the inhibition was -0.11% (inactive).
Regarding `CCCCC(=O)Nc1ccc(C(=O)Nc2cc(C(F)(F)F)ccc2Cl)cc1`, the inhibition was -1.39% (inactive).
Under `COCCSc1nnc(NC(=O)c2cc(OC)c(OC)cc2[N+](=O)[O-])s1` stands -3.97% (inactive); under `CCOc1ccc(N2C(=O)Nc3ccccc3C2(O)C(=O)NCc2ccco2)cc1` (stereo not given), -4.75% (inactive).
Under `COc1ccc(-c2ccc(CCC(=O)O)n2-c2ccc(O)cc2)cc1` stands -3.57% (inactive); under `Cc1ccc(NC(=S)N(CCCN2CCC(C)CC2)Cc2ccco2)cc1`, 2.06% (inactive); under `O=C(O)c1cccc(N2C(=O)Nc3ccccc3N2O)c1`, 7.76% (inactive).
Under `O=Cc1ccc(Oc2cccc(C(F)(F)F)c2)nc1` stands 7.02% (inactive); under `COc1cccc2cc(/C(C)=N/NC(=O)c3ccco3)oc12`, 5.6% (inactive).
With `Cc1cccc(NS(=O)(=O)c2ccc(C)c(C(N)=O)c2)c1`, the inhibition was -2.59% (inactive).
Under `C=CCNC(=S)N1CCN(CCN=Cc2c(C)[nH]n(-c3ccc([N+](=O)[O-])cc3)c2=O)CC1` stands -2.35% (inactive); under `Cc1cn(C)c(=O)n(C)c1=O`, 1.43% (inactive); under `O=C(NN1C(=O)C2C3C=CC(O3)C2C1=O)c1ccccc1` (stereo not given), -7.27% (inactive).
Under `CCN1/C(=C\c2ccc3ccccc3[n+]2CC)Sc2cc(C)ccc21` stands -5.46% (inactive); under `O=C(Nc1cccnc1)c1ccc(Cl)cc1[N+](=O)[O-]`, -1.12% (inactive).
Consider `CCc1nnc(NC(=O)CSc2nc(SC)ns2)s1`, for which the inhibition was 1.32% (inactive).
The value for `Cc1ccc2cc(CCNC(=O)c3c(-c4ccccc4Cl)noc3C)c(=O)[nH]c2c1` was 0.32% (inactive); that for `Cc1cc(N/N=C/c2ccccc2F)c2ccccc2n1` was 4.69% (inactive).
The value for `CNC(=O)COC(=O)c1cc(-c2ccc(OC)cc2)nc2ccccc12` was -3.14% (inactive).
In the case of `CCOC(=O)C(CC)/C(C)=N\NC(=O)c1cccc(C)c1` (stereo not given), the inhibition was -4.87% (inactive).
For the molecule `CCCCn1nc(C(=O)OCC(=O)Nc2sccc2C(N)=O)c2ccccc2c1=O`, the inhibition is 4.31% (inactive).
Consider `CCC(C)NC(=O)/C=C/c1ccc(S(=O)(=O)NCc2ccco2)cc1` (stereo not given), for which the inhibition was 7.02% (inactive).
On to `CCCCSc1nc2ccccc2[nH]1`, for which the inhibition is -6.36% (inactive).
`Cc1ccc(-n2cc(CN(C)Cc3nccn3C)c(-c3cccc(C)c3)n2)cc1`: the inhibition was -5.32% (inactive).
Take `CCC1CO/C(=C(\C(=C(Cl)Cl)N2CCOCC2)[N+](=O)[O-])N1` (stereo not given): the inhibition is -0.65% (inactive).
The value for `COc1cc(OC)c(C(=O)OC(C)C(=O)Nc2cc(C(F)(F)F)ccc2Cl)cc1OC` (stereo not given) was 8.47% (inactive).
The value for `COC(=O)NNC(=O)C1CCC(C)CC1` (stereo not given) was -3.54% (inactive).
Under `COc1ccc(N=C2SC(C(=O)Nc3ccc(F)cc3)CC(=O)N2C)cc1` (stereo not given) stands -4.67% (inactive); under `O=[N+]([O-])c1ccccc1SNc1ccccn1`, -1.62% (inactive).
Regarding `CCCOC(=O)c1ccc(N2C(=O)c3ccccc3C2=O)cc1`, the inhibition was 1.49% (inactive).
The value for `COc1ccc(/C=N/n2c(C)cc(C)cc2=O)cc1` was -7.11% (inactive).
